MLLE-PAM2 inh – inhibitors of PABP1 MLLE–PAM2 peptide binding, primary screen, biochemical, fluorescence polarization, FITC-PAM2, GST-MLLE | Polyadenylate-binding protein 1 (Homo sapiens), P11940 | 360,000 tested, 0.36% active | AID 588489, 2011 | inhibition, % at 20 µM; in the data active = inhibition above about 35%, passing the limit was not always enough;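 note: plate controls were DMSO wells with GST-MLLE for no effect and wells lacking GST-MLLE protein for full effect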
PABP FP inh – PABP poly(A) RNA binding inhibitors, primary screen, biochemical, fluorescence polarization, uHTS. Polyadenylate-binding protein 1 (Homo sapiens), P11940. 290,000 tested, 1% active. calls only at 35 µM. AID 2014, 2009;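 note: calls also rest on retests at 20 µM and on dose response follow-up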
eIF4H inh – human eIF4H binding inhibitors, primary screen, translation initiation inhibitor project, biochemical, uHTS, fluorescence polarization | Eukaryotic translation initiation factor 4H (Homo sapiens), Q15056 | eIF4H fluorescence polarization binding assay | AID 2012, 2009 | inhibition, % at 35 µM | 290,000 tested, 0.94% active;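 note: calls also rest on retests at 20 µM and on dose response follow-up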
14-3-3 Bad PPI – inhibitors of 14-3-3 zeta/Bad binding, primary screen, biochemical, TR-FRET, bovine 14-3-3 zeta; 14-3-3 protein zeta/delta (Bos taurus), P63103; TR-FRET 14-3-3zeta/Dy647-pBad peptide displacement, 1 h; inhibition, % at 21.7 µM; 220,000 tested, 0.71% active;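 active = inhibition above about 70%, limit read from the data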;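 note: 0% = full 14-3-3 plus peptide FRET controls and 100% = background without 14-3-3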
eIF4E 4G PPI – eIF4E–eIF4G protein interaction inhibitors, primary screen, biochemical, uHTS, TR-FRET, eIF4GI fragment. inhibition, % at 21.7 µM. 220,000 tested, 0.37% active. TR-FRET eIF4E-eIF4GI(517-606) binding, 2 h. AID 782, 2007. Eukaryotic translation initiation factor 4E (Mus musculus) + Eukaryotic translation …;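 active = inhibition above about 30%, limit read from the data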;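 note: 0% = full FRET control wells and 100% = background wells lacking eIF4GI fragment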
Target sequence (P63073 whole entry, looked up, the tested form may be a part): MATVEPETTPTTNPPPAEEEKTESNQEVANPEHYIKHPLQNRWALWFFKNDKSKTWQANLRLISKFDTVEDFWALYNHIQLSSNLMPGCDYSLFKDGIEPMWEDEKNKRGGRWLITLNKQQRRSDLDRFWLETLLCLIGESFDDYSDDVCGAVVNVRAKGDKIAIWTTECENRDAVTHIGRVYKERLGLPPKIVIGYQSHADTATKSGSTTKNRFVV
Target sequence (Q04637 whole entry, looked up, the tested form may be a part): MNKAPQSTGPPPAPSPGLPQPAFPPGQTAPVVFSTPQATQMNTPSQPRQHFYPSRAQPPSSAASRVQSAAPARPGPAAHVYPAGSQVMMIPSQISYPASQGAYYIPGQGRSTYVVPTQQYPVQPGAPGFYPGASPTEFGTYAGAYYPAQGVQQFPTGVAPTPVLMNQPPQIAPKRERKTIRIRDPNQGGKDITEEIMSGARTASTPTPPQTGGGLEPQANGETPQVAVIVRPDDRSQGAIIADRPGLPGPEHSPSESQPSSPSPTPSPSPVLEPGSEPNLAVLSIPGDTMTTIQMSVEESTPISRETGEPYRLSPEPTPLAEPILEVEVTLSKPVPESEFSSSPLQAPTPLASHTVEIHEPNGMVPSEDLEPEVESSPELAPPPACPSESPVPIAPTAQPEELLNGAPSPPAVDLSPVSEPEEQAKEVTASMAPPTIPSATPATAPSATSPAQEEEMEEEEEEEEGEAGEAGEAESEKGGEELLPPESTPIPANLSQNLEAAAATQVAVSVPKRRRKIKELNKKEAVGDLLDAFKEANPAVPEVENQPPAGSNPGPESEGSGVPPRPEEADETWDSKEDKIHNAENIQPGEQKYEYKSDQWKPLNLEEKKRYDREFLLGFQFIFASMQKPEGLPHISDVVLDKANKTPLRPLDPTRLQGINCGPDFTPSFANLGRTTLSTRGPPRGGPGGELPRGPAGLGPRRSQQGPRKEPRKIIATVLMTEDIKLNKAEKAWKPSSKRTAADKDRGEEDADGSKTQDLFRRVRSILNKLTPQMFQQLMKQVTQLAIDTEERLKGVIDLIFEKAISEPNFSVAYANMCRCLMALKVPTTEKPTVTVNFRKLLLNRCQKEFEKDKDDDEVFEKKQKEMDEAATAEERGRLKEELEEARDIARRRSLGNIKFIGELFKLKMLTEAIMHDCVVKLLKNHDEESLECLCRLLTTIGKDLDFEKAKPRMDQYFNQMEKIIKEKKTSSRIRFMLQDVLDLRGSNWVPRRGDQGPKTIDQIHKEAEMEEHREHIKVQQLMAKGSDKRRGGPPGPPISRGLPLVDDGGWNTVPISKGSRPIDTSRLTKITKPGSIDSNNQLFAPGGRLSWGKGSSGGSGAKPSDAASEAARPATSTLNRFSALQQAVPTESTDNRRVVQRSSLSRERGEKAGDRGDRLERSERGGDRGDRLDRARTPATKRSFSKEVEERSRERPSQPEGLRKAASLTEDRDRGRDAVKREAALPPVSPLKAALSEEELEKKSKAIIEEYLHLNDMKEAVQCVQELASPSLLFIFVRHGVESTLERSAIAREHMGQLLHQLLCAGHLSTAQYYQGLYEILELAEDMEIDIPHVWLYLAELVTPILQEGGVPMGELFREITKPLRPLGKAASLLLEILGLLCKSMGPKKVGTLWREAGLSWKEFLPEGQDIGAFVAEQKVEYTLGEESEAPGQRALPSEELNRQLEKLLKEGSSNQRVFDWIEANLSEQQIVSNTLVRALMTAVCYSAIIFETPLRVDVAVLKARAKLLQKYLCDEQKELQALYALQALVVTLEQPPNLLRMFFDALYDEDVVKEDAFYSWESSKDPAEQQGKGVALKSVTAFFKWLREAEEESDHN
Starred values were filed as active, the others as inactive; i = inactive; x = no result shown; + = active, no number; [ ] = remark or other dose. Sampled rows, rich in hits. Any-hit rate of the full collection: about 1.9%. Unless noted, the rule behind the calls is not given here.

SMILES	MLLE-PAM2 inh	PABP FP inh	eIF4H inh	14-3-3 Bad PPI	eIF4E 4G PPI
COc1cc(OC)cc(C(=O)NCC(=O)OCC(=O)N2c3ccccc3NC(=O)C2(C)C)c1	1	i	9	6	5
O=C(Nc1ccc(F)cc1)Nc1ccc([N+](=O)[O-])cn1	8	+	3.0*	1	6
Cc1[nH]c2ccc(-c3nnc(SCC(=O)c4ccc(F)cc4)o3)cc2c1C	-149	i	-6	12	-2
CCCN1CCc2c(sc(NC(=O)C3CCN(S(=O)(=O)c4cccs4)CC3)c2C(N)=O)C1	4	x	x	x	x
O=C1CC(SC(=S)C2CCCC2=O)C(=O)N1 (centres undefined)	46*	x	x	x	x
CC(OC(=O)CSc1ccc([N+](=O)[O-])cc1)C(=O)NC1CC1 (centres undefined)	42*	x	x	x	x
CCCC(C(=O)Nc1ccc(S(=O)(=O)Nc2nccs2)cc1)c1ccccc1 (centres undefined)	-1	x	x	x	x
CC(C)(C)OC(=O)C[C@@H]1C/C=C\C[C@H](CC(=O)NCCO)C(=O)N[C@@H](Cc2ccccc2)COC1=O	3	x	x	x	x
Cc1c(C(=O)OCC2CCCO2)[nH]c2c1C(=O)CC(c1ccco1)C2 (centres undefined)	0	+	90*	-7	2
O=C(Nc1cccc2cccnc12)c1ccc2sc([C@@H]3O[C@H](CO)[C@H](O)[C@H](O)[C@H]3O)nc2c1	4	x	x	x	x
Cc1cc2cc(CNC(=O)c3ccc4c(c3)OCO4)ccc2n1C	56*	+	61*	-9	1
Cc1cc([N+](=O)[O-])ccc1NC(=O)c1csc(C)c1C	0	i	4	x	x
O=C(O)CC(C(=O)O)N1C(=O)/C(=C/C=C/c2ccco2)SC1=S (centres undefined)	7	+	100*	74*	32*
NC(=S)NN=C1c2cc(S(=O)(=O)N3CCOCC3)ccc2-c2ccc(S(=O)(=O)N3CCOCC3)cc21	40*	i	2	-3	2
C=CCc1ccccc1OCCCCN1CCCC1	1	i	3	79*	11
COCOCCn1cc(CN2CCS(=O)(=O)N(Cc3ccc(-c4ccc(F)nc4)cc3)C(CC(C)C)C2=O)nn1 (centres undefined)	5	x	x	x	x
CC/C=C/C(=O)N1CC2(CC(c3cccc(NC(=O)c4ccccc4)c3)=NO2)C[C@@H]1C(N)=O (some centres undefined)	-2	i	-7	-9	-5
CN(CC(=O)NCc1ccco1)CC(=O)Nc1cc(S(C)(=O)=O)ccc1Cl	6	x	x	x	x
O=C(CNC(=O)C1CCCCC1)NC1=NCCS1	40*	i	-7	12	4
Cc1ccc2cc(C)c3nnc(SCC(=O)c4cccs4)n3c2c1C	4	+	96*	-3	6
CC(=O)Nc1ccc(S(=O)(=O)NCC(=O)N2CCN(S(=O)(=O)c3cccs3)CC2)cc1	43*	x	x	x	x
CCC(=O)N/N=C/c1ccc(OS(=O)(=O)c2ccccc2)cc1	-2	i	1	-7	4
N=C1/C(=C/c2ccc(-c3cccc(C(=O)O)c3)o2)C(=O)N=C2SC(CC(=O)N3CCOCC3)=NN12	-8	+	62*	x	x
COC(=O)C1=C(C)NC2=C(C(=O)CCC2)C1c1ccc(-c2ccsc2C(=O)OC)o1 (centres undefined)	-8	i	-6	-4	-3
[O-][N+](=C(c1ccccc1)c1ccccc1)c1ccccc1	-10	x	x	x	x
SMILES	MLLE-PAM2 inh	PABP FP inh	eIF4H inh	14-3-3 Bad PPI	eIF4E 4G PPI
CC[C@]12c3[nH]c4ccc(OC)cc4c3CCN1C(=O)C(CC(=O)NCCCN(C)C)C[C@@H]2C(=O)N1CCN(C(=O)c2ccco2)CC1 (some centres undefined)	8	x	x	x	x
O=C(Cn1sc2ccccc2c1=O)NC12CC3CC(CC(C3)C1)C2	53*	i	2	44	41*
CCCCNC(=S)NNC(=O)c1csc(C)c1	-18	+	+	3	-3
O=C(O)Cn1c2ccccc2c2n[nH]c(=S)nc21	43*	i	13	x	x
O=c1c2ccccc2ncn1CCCSc1ccccc1	-2	+	106*	5	-2
CCS(=O)(=O)N1CCN(C(C)CCc2ccccc2)CC1 (centres undefined)	6	i	0	70*	15
Cn1c(CNC(=O)CCNC(=O)c2ccc(F)c(F)c2)cc(=O)n(C)c1=O	-1	i	-4	x	x
O=C1CC(=O)Nc2cc(S(=O)(=O)N3CCN(c4ccc([N+](=O)[O-])cc4)CC3)ccc2N1	-9	i	70*	x	x
CSc1ccccc1NC(=O)c1ccccc1C	20	i	2	-8	47*
